An excerpt weighted towards active compounds, which were near 5.9% of everything screened.
GLP1R cytotox: cytotoxicity counter-screen for GLP-1 receptor inverse agonists. HEK293 cAMP-luciferase reporter cells, luminescence, 24 h. Potency, µM (titrated, usually from 38.3 µM), inactives show at the highest dose activity change, negative = inhibition, actives largely listed as inhibitors. actives 0.13% (n = 410,000);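 note: loss of luciferase light is scored as toxicity; % is set by controls: 0 for no effect and ±100 for the full control effect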
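Seeding density was 200 cells/uL; after overnight-length (12 h) culture, 23 nL compounds went on for 24 h at 37 °C. Readout used a luciferase detection reagent, luminescence taken after 12 min at room temperature.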
GLP-1R inv ag: inverse agonists of human GLP-1 receptor | P43220 | HEK293 GLP-1R CRE-luciferase, luminescence, 24 h; GLP-1R form is constitutively active | Potency, µM (doses to about 38.3 µM), for the others: top-dose activity change, negative = inhibition, hits mostly inhibitors | actives 1.6% (n = 410,000) | AID 624417; note: % is set by controls: 0 for no effect and ±100 for the full control effect; nearly all actives have a fitted effect of over 55% in size
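Stable HEK293 clone (constitutively active GLP-1R + cAMP-response luciferase); 200 cells/uL plated, 12 h pre-culture, compound 24 hr, 37 deg C/5% CO2; detection reagent 12 min RT; luminescence.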
RORgamma inh: blocks mouse ROR gamma transcriptional activity | actives 5.4% (n = 310,000) | Potency, µM (top dose mostly 53.6 µM), for the others: at the highest dose activity change, negative = inhibition, usual class: inhibitors | P51450 | Drosophila S2 Gal4-RORgamma UAS-luciferase reporter, 20 h; note: % is set by controls: 0 for no effect and ±100 for the full control effect; nearly all actives have a fitted effect of over 60% in size
Target sequence (P51450 whole entry, looked up, the tested form may be a part): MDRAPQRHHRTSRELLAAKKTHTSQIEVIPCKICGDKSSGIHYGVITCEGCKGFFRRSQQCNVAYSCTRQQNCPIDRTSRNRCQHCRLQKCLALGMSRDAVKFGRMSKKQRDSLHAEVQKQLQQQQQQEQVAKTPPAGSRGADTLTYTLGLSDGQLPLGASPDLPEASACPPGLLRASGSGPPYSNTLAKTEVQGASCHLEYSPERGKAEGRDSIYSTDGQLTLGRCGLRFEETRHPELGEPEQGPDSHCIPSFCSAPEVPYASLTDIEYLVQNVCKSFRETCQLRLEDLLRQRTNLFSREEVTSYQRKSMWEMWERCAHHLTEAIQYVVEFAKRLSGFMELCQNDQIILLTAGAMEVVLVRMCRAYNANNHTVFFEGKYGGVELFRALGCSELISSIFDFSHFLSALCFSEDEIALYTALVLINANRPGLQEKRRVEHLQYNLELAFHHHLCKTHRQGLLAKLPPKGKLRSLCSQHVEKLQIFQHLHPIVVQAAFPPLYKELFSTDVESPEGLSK
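In this cell-based reporter format, copper sulfate (700 uM final) drives Gal4–ROR gamma fusion expression from a metallothionein promoter in Drosophila Schneider cells; compounds preincubated 1 hr, reporter read after 20 hr at ambient temperature.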
GLP-1R agonist: activates the human GLP-1 receptor | AID 624172 | actives 0.007% (n = 380,000) | HEK293 GLP-1R CRE-luciferase, luminescence, 4-6 h; cells express a hypersensitive GLP-1R form | P43220 | Potency, µM (doses to about 45.6 µM), for inactives: at the top dose activation, usual class: activators; note: % of control where 0% means no effect
Gal4-VP16 FLuc: Gal4-VP16 reporter inhibition counter-screen; Drosophila S2 Gal4-VP16 UAS-luciferase, luminescence, 20 h; Potency, µM (titrated, usually from 53.6 µM), without a hit: at the top dose activity, negative = inhibition, usual class: inhibitors; actives 3.5% (n = 310,000);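 note: Gal4-VP16 expression switched on by copper sulfate through the metallothionein promoter; % is set by controls: 0 for no effect and ±100 for the full control effect; nearly all actives have a fitted effect of over 50% in size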
Numbers without * were called inactive; ? = inconclusive; . = no result given; [ ] = dose if it differs, or a comment. Calls come from the whole dose curve; as a rule, active = well fitted curve in the direction sought with a large enough effect; inconclusive = small, poorly fitted or top-dose-only effect, or another doubt; inactive = no such curve, though single readings can be large; an effect the other way counts as inactive or inconclusive. Potency is the fitted concentration of half-maximal effect.

SMILES	GLP1R cytotox	GLP-1R inv ag	RORgamma inh	GLP-1R agonist	Gal4-VP16 FLuc
COc1cccc(NC(=O)c2c(-c3ccc(C)cc3)nnc3ccccc23)c1	-0.9%	20.3%	.	.	.
O=C(N/N=C\c1ccc(CNS(=O)(=O)c2ccc(Cl)cc2)o1)C(=O)Nc1ccc(Oc2ccccc2)cc1	1.1%	-3.3%	12.6µM*	-0.7%	12.6µM*
CCC(C(=O)Nc1cccnc1)c1ccccc1 (centres undefined)	1.9%	-2.0%	.	-3.1%	.
O=C(CSc1ccccn1)N/N=C/C=C/c1ccccc1	7.6%	16.2%	?	-3.7%	15.8µM*
Cc1cccn2cc(COc3cccc([N+](=O)[O-])c3)nc12	4.3%	12.1%	0.6%	22.4%	0.1%
Cc1cc(C)c2sc(NC(=O)c3ccc(N4C(=O)CCC4=O)cc3)nc2c1	3.5%	14.3%	0.112µM*	-0.7%	?
COc1cc(-c2nc(-c3ccc4c(c3)-c3ccccc3S4(=O)=O)c(-c3ccccc3)[nH]2)cc(OC)c1OC	141.8%	1.58µM*	-27.9%	-1.9%	?
C=CCNc1cc(C(F)(F)F)nc(-c2ccccn2)n1	?	0.0%	1.58µM*	-1.4%	7.08µM*
C/C(=N\NC(=O)c1nnn(-c2nonc2N)c1-c1cccs1)c1ccc(O)cc1	-20.6%	7.94µM*	18.6%	-1.5%	-18.8%
CC(NS(=O)(=O)OCC(Cl)(Cl)Cl)c1ccc(C(C)(C)C)cc1 (centres undefined)	?	5.62µM*	?	-6.7%	?
S=c1[nH]nc(Cc2ccccc2)n1-c1ccccc1	-10.6%	0.0%	11.2µM*	-13.5%	20µM*
O=C(Nc1nccs1)c1ccc(-c2ccc(F)cc2)o1	-24.0%	-23.4%	?	0.1%	?
Cc1ccc2c(CC(=O)N(Cc3cccc(Cl)c3)C3CCS(=O)(=O)C3)coc2c1 (centres undefined)	-2.4%	?	.	.	.
S=C(NCc1ccco1)N1CCN(Cc2ccco2)CC1	8.6%	4.9%	7.9%	-0.7%	-5.3%
CCN1CCCc2cc(CN(CCN3CCOCC3)C(=S)Nc3ccccc3OC)ccc21	6.6%	?	10µM*	-8.4%	-13.9%
CCOc1ccc(-c2cc3c(=O)n(Cc4nc(-c5ccc(OC)cc5OC)oc4C)ccn3n2)cc1Cl	-0.1%	9.5%	.	-0.6%	.
Cc1cccc(OCC(=O)Nc2ccccc2OCc2cc(=O)n3ccccc3n2)c1	1.2%	1.0%	.	.	.
CCOc1ccc(CCNC(=O)c2cccc(-n3c(C)nc4cccnc43)c2C)cc1	-9.1%	-1.4%	.	.	.
Cc1cc2c(cc(C(=O)NCCCN3CCOCC3)n2Cc2ccc(Cl)cc2)o1	21.5%	0.0%	?	5.1%	10µM*
CCSc1cnc(-c2ccccc2)n1CC	-2.0%	1.1%	12.6µM*	1.9%	-27.2%
Cc1ccc(-c2n[nH]c(=S)n2/N=C/c2c(C)[nH]n(-c3ccccc3)c2=O)cc1	-9.8%	0.3%	10µM*	-1.8%	-26.2%
S=C(NCc1cccs1)Nc1cccc2ccccc12	-7.8%	?	3.55µM*	4.4%	?
COc1ccccc1C1(O)CCN(CCCn2c3ccccc3c3ccccc32)CC1	.	.	8.1%	.	4.3%
NCCCCCCNc1nc2c(N)ncnc2n1[C@@H]1O[C@@H]2COP(=O)(O)O[C@H]2[C@H]1O	.	.	0.4%	.	0.2%
Oc1ccc(C[C@H]2CNC(=S)N2CCc2cc(C(F)(F)F)cc(C(F)(F)F)c2)cc1	-11.0%	?	17.8µM*	7.2%	-11.4%
SMILES	GLP1R cytotox	GLP-1R inv ag	RORgamma inh	GLP-1R agonist	Gal4-VP16 FLuc
CCN1CCN(c2ncc3c(n2)CCN(Cc2cc(Br)cs2)C3)CC1	12.0%	4.47µM*	.	.	.
Cc1ccc(NC(=S)Nc2ccccn2)c(C)c1	5.01µM*	?	0.794µM*	10.2%	6.31µM*
COCCn1c(=S)[nH]c2cc(C(=O)N3CCN(c4ccccc4OC)CC3)ccc2c1=O	6.0%	3.6%	14.1µM*	-12.6%	?
COc1ccc(-c2nc3cnc(N4CCOCC4)nc3n(CCc3ccccc3)c2=O)cc1	.	.	-1.6%	.	-5.7%
CC12CCC(c3nnc(SCc4ccc(Cl)cc4)nc31)C2(C)C (centres undefined)	2.8%	?	?	-0.7%	0.9%
Cc1cc(Cl)cc(Cl)c1OCCOCCN(C)C	-0.5%	11.2µM*	-11.6%	-14.5%	0.6%
Oc1ccc2ccccc2c1C=Nc1ccccc1Br	-14.1%	-6.8%	12.6µM*	9.1%	-29.5%
S=c1[nH]nc(COc2ccccc2)n1Cc1ccccc1	-4.8%	?	1.58µM*	0.8%	6.31µM*
COc1ccc(CN(C)CC2CCCN(CCc3ccc(Cl)cc3)C2)cc1OC (centres undefined)	-26.1%	?	0.6%	0.3%	2.5%
O=C(NC1=NCCS1)C1COc2ccccc2O1 (centres undefined)	-1.7%	?	6.31µM*	-5.5%	4.47µM*
Cc1ccc2occ(CC(=O)Nc3ccc(S(=O)(=O)N4CCCC(C)C4)cc3)c2c1 (centres undefined)	0.0%	11.2µM*	.	.	.
c1ccc2nc(N3CCCC3)c(N3CCCC3)nc2c1	-2.2%	1.78µM*	28.7%	6.2%	10.3%
Cc1c(Cl)cccc1NC(=S)NC1CCN(Cc2ccccc2)CC1	-21.5%	?	10µM*	-5.9%	-95.5%
C=CCNC(=S)N(C1CCCCC1)C1CCCCC1	-0.4%	?	10µM*	0.5%	1.9%
O=C(O)c1ccc(/C=N/Nc2ncc(C(F)(F)F)cc2Cl)cc1	-14.5%	4.9%	10µM*	4.3%	13.1%
CC(C)C(=O)Nc1cccc(-c2cn3ccccc3n2)c1	18.5%	10.8%	-35.6%	12.5%	-11.6%
CCc1ccc(NC(=O)C2CCN(S(=O)(=O)c3c(C)noc3/C=C/c3cccs3)CC2)cc1	-0.2%	?	.	.	.
COc1ccc(/C=C2/C(=O)N(CC3CCCO3)C(=S)N2C)c(OC)c1 (centres undefined)	8.4%	-23.0%	18.1%	1.7%	3.6%
NC(=O)c1cc([N+](=O)[O-])ccc1NCc1cccc2ccccc12	-17.2%	6.9%	.	21.1%	.
Cc1ccc(S(=O)(=O)N2[C@@H](c3ccc(C(C)(C)C)cc3)C(C(=O)O)=CC[C@H]2c2ccc(C(C)C)cc2)cc1	?	3.16µM*	.	-3.4%	.
c1ccsc1	.	.	-5.0%	.	-7.2%
COc1ccc(CCNC(=O)c2nc(SCc3ccc(C)cc3)ncc2Cl)cc1OC	-13.3%	-9.1%	.	.	.
CC(C)CCn1c(=O)c2sccc2n2c(CCCC(=O)NC(C)c3ccccc3)nnc12 (centres undefined)	3.6%	10.3%	.	.	.
O=C(N/N=C1/C[C@@H](O)[C@@H](O)[C@@H]2[C@@H]3C(=O)N(C[C@@H]4CCCO4)C(=O)[C@H]3CC[C@H]12)OCc1ccccc1	.	.	3.0%[10 µM]	.	4.6%[10 µM]
COc1ccc(NC(=O)CSCC(=O)N(C)Cc2ccc(Cl)c(Cl)c2)cc1	-4.8%	10µM*	.	20.8%	.
OC(COc1ccccc1)CSc1ncn[nH]1 (centres undefined)	-5.7%	7.9%	10.7%	-12.7%	-17.8%
Cc1cccc(C)c1NC(=S)/N=C/N(C)C	-15.0%[7.66 µM]	-24.2%[7.66 µM]	20µM*	1.7%	5.0%[10 µM]
